Article PMC5540273 (PLoS ONE, 2017)

Tested on: TLK1
Conditions: concentration: 1 μM, replicates: in singlicate; n = 1
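Further: KINOMEscan kinase panel screen.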

Compound	%Inh [%]
Cn1cc(-c2ccc3c(c2)CCN3C(=O)Cc2cccc(Cl)c2)c2c(N)ncnc21 [GSK2606590]	0
COc1ccc(-c2coc3ccc(-c4nnc(SCc5ccc(OC)c(C(F)(F)F)c5)o4)cc23)cc1	17
CCS(=O)(=O)c1ccc(OC)c(Nc2nccc(-c3c(-c4cccc(NC(=O)c5c(F)cccc5F)c4)nn4ncccc34)n2)c1 [GSK326180]	3
O=C(Nc1cccc(-c2nn3ccccc3c2-c2ccnc(Nc3cccc(C(F)(F)F)c3)n2)c1)c1c(F)cccc1F [GSK292658]	0
NCCCC(NC(=O)c1cc(Br)c(-c2ccnc3[nH]ccc23)s1)c1ccccc1.O=C(O)C(F)(F)F.O=C(O)C(F)(F)F (stereo not shown) [GSK1287544]	0
CC(=O)Nc1nc2cnc(Nc3cc(NC(=O)c4cccc(C5(C#N)CC5)c4Cl)ccc3C)nc2s1	14
COc1ccc(CNC(=O)NC2CCN(c3ccnc(Nc4ccc(F)cc4)n3)CC2)cc1 [GSK1379788]	0
Clc1ccc(-c2nn3ncccc3c2-c2ccnc(Nc3ccc4c(c3)OCCO4)n2)cc1 [GW829116]	0
CC(C)(C)c1ccc2nccc(Nc3cccc(O)c3)c2c1 [GW856795]	12
COc1cc(Nc2nccc(N3CCC(NC(=O)Nc4cccc(C(C)=O)c4)C3)n2)cc(OC)c1OC (stereo not shown) [GSK1379753]	0
COc1cc(Nc2nccc(-c3c(-c4cccc(NC(=O)c5c(F)cccc5F)c4)nn4ccccc34)n2)cc(OC)c1OC [GSK323521]	6
COc1cccc(NC(=O)NC2CCN(c3ccnc(Nc4cc(OC)c(OC)c(OC)c4)n3)C2)c1 (stereo not shown) [GSK1379763]	10
O=C(O)C(F)(F)F.O=C(O)C(F)(F)F.O=c1[nH]ccc2nc(N[C@@H]3CCCNC3)nc(Nc3ccc(S(=O)(=O)N4CCOCC4)cc3)c12 [GSK2177277]	94.3
CCCCc1nn2ncccc2c1-c1ccnc(Nc2ccc(N3CCN(C)CC3)cc2)n1 [GW684941]	0
CN(c1ccc(NC(=O)Nc2cc(C(F)(F)F)ccc2F)cc1)c1ccnc(Nc2ccc(S(N)(=O)=O)cc2)n1 [GW809893]	0
Nc1ncc(-c2cccnc2)c2scc(-c3ccc4c(c3)CCN4C(=O)Cc3ccccc3)c12 [GSK683281]	0
Cc1ccc(C(=O)Nc2ccc(Nc3ccnc4cc(-c5nccs5)ccc34)cc2O)cc1.Cl [GW494702]	0
COc1cc(Nc2nccc(N3CCC(NC(=O)c4cc5ccccc5s4)C3)n2)cc(OC)c1OC (stereo not shown) [GSK1379760]	8
O=C(Nc1cccc(-c2nn3ccccc3c2-c2ccnc(Nc3cccc(F)c3)n2)c1)c1c(F)ccc(F)c1Cl [GSK357952]	0

Compound	%Inh [%]
CN(C)Cc1ccc(-c2ccc3c(Nc4ccc(Oc5ccccn5)cc4)ccnc3c2)o1 [GW567148]	0
CNC(=O)c1ccccc1Nc1nc(Nc2ccc(N3CCOCC3)cc2)ncc1Cl.Cl [GSK1576028]	52
Cl.Cl.NCC(NC(=O)c1cc(-c2ccccc2)c(-c2ccnc3[nH]ccc23)s1)c1ccccc1 (stereo not shown) [GSK1321561]	54
COc1ccc(Nc2nccc(N3CCC(NC(=O)Nc4cccc(OC)c4)C3)n2)cc1 (stereo not shown) [GSK1379742]	0
COC(=O)Nc1nc2cc(Oc3ccc(NC(=O)Nc4cc(C(F)(F)F)ccc4F)cn3)ccc2[nH]1.Cl.Cl [GW681170]	11
O=C(Nc1n[nH]c2cc(-c3ccoc3)ccc12)C1CC1 [SB-738481]	7
CSc1cccc2c(-c3ccncn3)c(-c3ccc(F)cc3)nn12 [GW514786]	0
c1ccc(Oc2ccc(Nc3ccnc4cc(-c5ccc(CNCCN6CCOCC6)o5)ccc34)cc2)nc1 [GW567145]	0
Nc1ncnc2c1nc(-c1ccccc1)n2-c1ccccc1 [SKF-97293]	0
Cl.c1ccc(-c2ccc3c(Nc4ccc5[nH]ccc5c4)ccnc3c2)nc1 [GW440138]	1
Cl.NC(=O)c1cccc(Nc2nccc(Nc3ccc(Oc4c(Cl)cccc4Cl)c(Cl)c3)n2)c1 [GW659009]	0
Cc1occc1-c1ncc(OC[C@@H](N)Cc2c[nH]c3ccccc23)cc1-c1ccc2[nH]nc(C)c2c1.O=C(O)C(F)(F)F [GSK682037]	0
Cc1ccc(C(=O)N2CC[C@@H](O)C2)cc1-n1c(C)cc(OCc2ccc(F)cc2F)c(Br)c1=O	13
Oc1cc(Nc2ccnc3cc(I)ccc23)ccc1F [GW552771]	10
c1ccc(-c2n[nH]cc2Nc2ccnc3ccccc23)nc1 [GW694077]	0
CC(C)c1nc(-c2cccc(NS(=O)(=O)c3c(F)cccc3F)c2F)c(-c2ccnc(Nc3ccc(N4CCOCC4)nc3)n2)s1 [GSK2008607]	22
Cn1cc(-c2[nH]c3cc(NC(=O)[C@H](N)C4CCCCC4)cc4c3c2C=NNC4=O)cn1	8
C[C@@H](Oc1cc(-n2cnc3cc(-c4ccnc(NCCS(C)(=O)=O)c4)ccc32)sc1C(N)=O)c1ccccc1Cl [GSK907232]	0
